Assay results: PubChem BioAssay (NCATS)
Records with an inconclusive call do not appear. Where a call stands in place of a potency, no number is given. The source made the active and inactive calls. Calls follow the shape of the dose curve; as a rule, active = well fitted inhibition curve with a large enough effect; inconclusive = small, poorly fitted or top-dose-only effect; inactive = flat fitted curve, though single readings scatter.
Potency is read from the fitted curve at half-maximal effect.

Each compound was assayed against Ubiquitin carboxyl-terminal hydrolase 1 (Homo sapiens) (UniProt O94782) (assay: Inhibitors of USP1/UAF1: Pilot qHTS (AID 504865; also: nearly all actives have a fitted effect of over 35% in size)). Conditions: purified USP1/UAF1, Ub-rhodamine cleavage fluorescence; series mostly up to 114 µM.
Sequence of Ubiquitin carboxyl-terminal hydrolase 1 (Homo sapiens) (O94782 whole entry, looked up): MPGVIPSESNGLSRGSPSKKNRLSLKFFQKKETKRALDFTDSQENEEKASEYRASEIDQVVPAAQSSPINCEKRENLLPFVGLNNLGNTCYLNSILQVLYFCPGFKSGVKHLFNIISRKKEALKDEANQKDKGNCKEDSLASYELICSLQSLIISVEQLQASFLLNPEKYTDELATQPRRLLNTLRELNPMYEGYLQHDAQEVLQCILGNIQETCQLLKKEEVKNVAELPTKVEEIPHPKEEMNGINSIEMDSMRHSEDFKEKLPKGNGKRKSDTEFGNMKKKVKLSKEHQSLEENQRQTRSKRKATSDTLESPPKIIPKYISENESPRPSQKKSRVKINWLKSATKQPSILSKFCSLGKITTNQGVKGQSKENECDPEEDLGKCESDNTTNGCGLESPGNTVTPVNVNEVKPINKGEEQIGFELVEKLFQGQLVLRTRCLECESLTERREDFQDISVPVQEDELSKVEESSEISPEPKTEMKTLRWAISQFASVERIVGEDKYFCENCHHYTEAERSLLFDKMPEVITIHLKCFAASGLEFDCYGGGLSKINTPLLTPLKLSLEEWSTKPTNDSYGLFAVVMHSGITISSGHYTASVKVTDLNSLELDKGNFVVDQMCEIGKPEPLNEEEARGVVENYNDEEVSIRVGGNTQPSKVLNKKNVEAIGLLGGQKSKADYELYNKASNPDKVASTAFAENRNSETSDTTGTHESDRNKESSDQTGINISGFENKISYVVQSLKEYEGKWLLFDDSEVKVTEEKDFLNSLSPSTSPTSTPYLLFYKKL
Excerpt: Deubiquitinating enzymes (DUBs) are a class of enzymes that can cleave isopeptide bond formed between the C-terminal carboxylate of ubiquitin and a lysine side-chain amino group on the target protein. Among them, ubiquitin specific proteases (USPs) constitute the largest DUB family. Human USPs are emerging as promising targets for pharmacological intervention because of their connection to a number of human diseases, including prostate, colon and breast cancer (1, 2), pediatric acute lymphoblastic leukemia (3), and familial cylindromatosis (4). The advantage of inhibiting USPs lies in the potential specificity of therapeutic intervention that can lead to better efficacy and reduce nonspecific side effects.
In a collaboration between the University of Delaware and the NIH Chemical Genomics Center, a high-throughput screen assay was developed to screen for USP1/UAF1 inhibitors. This miniaturized assay has a fluorescent read-out and is used to screen the NIH Molecular Libraries Small Molecule Repository (MLSMR) in order to identify a small molecule that inhibits USP1.
NIH Chemical Genomics Center [NCGC]
NIH Molecular Libraries Probe Centers Network [MLPCN]
Assay Submitter (PI): Zhihao Zhuang, University of Delaware
1. Priolo, C., et al. (2006) The isopeptidase USP2a protects human prostate cancer from apoptosis. Cancer Res 66, 8625-8632
2. Popov, N., et al. (2007) The ubiquitin-specific protease USP28 is required for MYC stability. Nat Cell Biol 9, 765-774
3. De Pitta, C., et al. (2005) A leukemia-enriched cDNA microarray platform identifies new transcripts with relevance to the biology of pediatric acute lymphoblastic leukemia. Haematologica 90, 890-898
4. Kovalenko, A., et al. (2003) The tumour suppressor CYLD negatively regulates NF-kappaB signalling by deubiquitination. Nature 424, 801-805
3 microliters of reagents (buffer in columns 3 and 4 as negative control and 1nM USP1/UAF1 complex in columns 1, 2, and 5-48) are dispensed into Greiner black solid bottom 1536-well assay plates. Compounds are then transferred via Kalypsys pin tool equipped with 1536-pin array (10nl slotted pins, V&P Scientific, San Diego, CA). Following an incubation step of 15 min at room temperature, 1ul of Ub-Rho substrate (150nM final concentration) is added to initiate the reaction. The plates are immediately centrifuged at 1000 rpm for 15 seconds, and subsequently transferred to a ViewLux high-throughput CCD imager (PerkinElmer) wherein kinetic measurements of fluorescence are acquired using 480 nm excitation/540 nm emission filter set (6 reads every 60 seconds, see Table 1). All reagents are diluted in an assay buffer consisting of 50mM HEPES (pH 7.8), 0.5mM EDTA, 0.1 mg/ml BSA, 1mM TCEP, and 0.01% Tween-20.
For `Cc1cc(C)cc(OCC2CNC(=O)O2)c1` (stereo not given), the Potency was “inactive”.
`CC(C)[N+](C)(C)CC(O)COc1cccc2ccccc12` (stereo not given) was tested, and the Potency was “inactive”.
In the case of `C#C[C@]1(O)CC[C@H]2[C@@H]3CCc4cc(OC)ccc4[C@H]3CC[C@@]21C`, the Potency is reported as “inactive”.
`CCCCNC(=O)NS(=O)(=O)c1ccc(N)cc1` was tested, and the Potency was “inactive”.
With `CCC(Cc1c(I)cc(I)c(N)c1I)C(=O)O` (stereo not given) the Potency was “inactive”.
For `Cc1ccc2c(Br)cc(Br)c(O)c2n1`, the Potency was “inactive”.
In the case of `O=C1C(CCS(=O)c2ccccc2)C(=O)N(c2ccccc2)N1c1ccccc1` (stereo not given), the Potency is reported as “inactive”.
In the case of `COP(=O)(OC)OC(c1ccc(Cl)cc1)P(=O)(OC)OC` (stereo not given), the Potency is reported as “inactive”.
For `CCCCc1cc2ccccc2c(OCCN(C)C)n1`, the Potency was “inactive”.
For `CC(C(=O)O)c1cccc(Oc2ccccc2)c1` (stereo not given), the Potency was “inactive”.
With `COc1cc(C(=O)N2CCCCCCC2)cc(OC)c1OC` the Potency was “inactive”.
`CCC(C(=O)OCCOCCN(CC)CC)c1ccccc1` (stereo not given) was tested, and the Potency was “inactive”.
In the case of `C/C=C/C=N/NC(=O)c1ccncc1`, the Potency is reported as “inactive”.
In the case of `Cc1ccc(S(=O)(=O)NC(=O)NC2CCCC2)cc1`, the Potency is reported as “inactive”.
For `COc1cc(N)c(Cl)cc1C(=O)NC1CCN(Cc2ccccc2)CC1`, the Potency was “inactive”.
In the case of `O=C(Nc1ccc([N+](=O)[O-])cc1)Nc1ccc([N+](=O)[O-])cc1`, the Potency is reported as “inactive”.
For `CC(C)(C)NC[C@H](O)COc1nsnc1N1CCOCC1`, the Potency was “inactive”.
For `C[N+]12CCC(CC1)C(OC(=O)C(O)(c1ccccc1)c1ccccc1)C2` (stereo not given), the Potency was “inactive”.
`COc1cc([C@H]2Oc3cc([C@H]4Oc5cc(O)cc(O)c5C(=O)[C@@H]4O)ccc3O[C@@H]2CO)ccc1O` was tested, and the Potency was “inactive”.
With `CC(=O)O[C@H]1C[C@@H]2CC[C@@H]3[C@H](CC[C@@]4(C)[C@H]3C[C@H]([N+]3(C)CCCCC3)[C@@H]4OC(C)=O)[C@@]2(C)C[C@@H]1N1CCCCC1` the Potency was “inactive”.
In the case of `C/C=C/c1ccc(O)c(OC)c1`, the Potency is reported as “inactive”.
`O=S(=O)(O)c1ccc(O)cc1` was tested, and the Potency was “inactive”.
In the case of `CCN1/C(=C/C=C/c2sc3ccccc3[n+]2CC)Sc2ccccc21`, the Potency is reported as 44.7 µM (active).
`O=C(O)c1ccc(S(=O)(=O)N(Cl)Cl)cc1` was tested, and the Potency was “inactive”.
For `CC(C)(Cc1c[nH]c2ccccc12)NCC(O)COc1ccccc1C#N` (stereo not given), the Potency was “inactive”.
With `O=C(O)C(Cc1cc(I)c(O)c(I)c1)c1ccccc1` (stereo not given) the Potency was “inactive”.
In the case of `O=C(O)P(=O)(O)O`, the Potency is reported as “inactive”.
In the case of `COc1ccccc1N1CCN(CCCCNC(=O)c2ccc(-c3ccc(C(C)=O)cc3)cc2)CC1`, the Potency is reported as “inactive”.
In the case of `COc1cc(C(=S)N2CCOCC2)ccc1O`, the Potency is reported as “inactive”.
With `CN1CCN(CCC(=O)N2c3ccccc3Sc3ccc(C(F)(F)F)cc32)CC1` the Potency was “inactive”.
With `CC(=O)Nc1ccc(CC(=O)O)cc1` the Potency was “inactive”.
`COc1ccc(/C=N/NC(=O)c2ccncc2)cc1OC` was tested, and the Potency was “inactive”.
`NS(=O)(=O)c1cc(C(=O)O)cc(N2CCCC2)c1Oc1ccccc1` was tested, and the Potency was “inactive”.
With `COc1ccc(C(=O)c2ccccc2)c(O)c1` the Potency was “inactive”.
For `c1ccc(CC2=NCCN2)cc1`, the Potency was “inactive”.
For `CN(C)CCC[C@@]1(c2ccc(F)cc2)OCc2cc(C#N)ccc21`, the Potency was “inactive”.
In the case of `CCOc1ccccc1OCCN[C@H](C)Cc1ccc(OC)c(S(N)(=O)=O)c1`, the Potency is reported as “inactive”.
For `CCOc1ccccc1C(N)=O`, the Potency was “inactive”.
In the case of `COc1ccc(C(Cl)=C(c2ccc(OC)cc2)c2ccc(OC)cc2)cc1`, the Potency is reported as “inactive”.
With `CC(C)Nc1cccnc1N1CCN(C(=O)c2cc3cc(NS(C)(=O)=O)ccc3[nH]2)CC1` the Potency was “inactive”.
